Source: PubChem BioAssay (Johns Hopkins Ion Channel Center)
The list is not random: actives were taken first. Their share in the collection is about 1.6%.
KCNQ2 block: inhibitors of rat KCNQ2 potassium channel; AID 2156; hit rate 1.1% among 310,000; B-score at 10 µM; O88943; CHO-K1 KCNQ2, FluxOR thallium flux, 20 min; stronger effect = lower value;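 active = fluorescence ratio B-score at most minus 3 library SDs, with starting brightness B-score within 2 library SDs, cut at about -5.5 in these data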
Target sequence (O88943 whole entry, looked up): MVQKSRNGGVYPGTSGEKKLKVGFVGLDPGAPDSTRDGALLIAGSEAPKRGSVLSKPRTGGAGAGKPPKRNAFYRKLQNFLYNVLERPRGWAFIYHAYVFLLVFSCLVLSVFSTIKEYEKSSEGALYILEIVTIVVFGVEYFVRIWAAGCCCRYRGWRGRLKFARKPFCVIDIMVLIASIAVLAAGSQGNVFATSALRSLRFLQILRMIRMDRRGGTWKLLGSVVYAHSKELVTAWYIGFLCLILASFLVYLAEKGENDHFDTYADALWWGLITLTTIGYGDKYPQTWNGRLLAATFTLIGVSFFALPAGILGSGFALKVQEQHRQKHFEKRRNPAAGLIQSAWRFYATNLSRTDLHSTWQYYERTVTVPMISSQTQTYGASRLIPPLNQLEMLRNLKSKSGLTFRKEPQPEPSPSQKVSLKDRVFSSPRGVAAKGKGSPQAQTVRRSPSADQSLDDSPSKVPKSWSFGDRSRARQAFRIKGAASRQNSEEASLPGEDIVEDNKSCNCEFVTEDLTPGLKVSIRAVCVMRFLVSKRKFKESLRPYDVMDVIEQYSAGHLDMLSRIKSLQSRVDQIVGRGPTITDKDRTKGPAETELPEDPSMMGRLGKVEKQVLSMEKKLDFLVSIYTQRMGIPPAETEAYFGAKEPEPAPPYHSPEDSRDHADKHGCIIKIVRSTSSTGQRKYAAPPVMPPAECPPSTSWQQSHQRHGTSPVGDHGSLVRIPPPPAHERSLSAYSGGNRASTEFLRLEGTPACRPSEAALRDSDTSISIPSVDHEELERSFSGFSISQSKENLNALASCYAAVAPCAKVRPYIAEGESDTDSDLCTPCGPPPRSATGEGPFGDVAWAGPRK
KCNQ2 enhance: potentiators of rat KCNQ2 potassium channel | O88943 | B-score at 10 µM | AID 2239 | hit rate 0.54% among 310,000 | CHO-K1 KCNQ2, FluxOR thallium flux fluorescence; stronger effect = higher value;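 active = fluorescence ratio B-score at least 3 SD of library B-scores, with initial fluorescence B-score within 3 of them, cut at about 5.3 in these data; same plate scores as AID 2156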;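 also: B-score of peak minus minimum over baseline fluorescence ratio after K+ and Tl+ stimulus; positive B-score means potentiation of KCNQ2 with more thallium influx and brighter signal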
Kir21 confirm: confirmation of mouse Kir2.1 potassium channel inhibitors; shares compounds with KCNQ2 enhance; Kir2.1-expressing cells, FluxOR thallium flux fluorescence; stronger effect = lower value; Tl flux remaining, % of negative control (stronger effect = lower value), % at 10 µM; hit rate 41% among 2,300; AID 2032;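 active = Primary-screen hit whose thallium flux fell at least 3 control SD below untreated wells in both duplicates, with normal baseline fluorescence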
HEK293 Tl flux: alters thallium flux in parental HEK293 cells, Kir2.1 counter-screen. FluxOR thallium flux fluorescence; 0% = unstimulated blank wells. shares compounds with KCNQ2 enhance. FluxOR signal as % of negative control (100 = no effect), % at 10 µM. hit rate 19% among 2,300;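 active = dye signal at least 3 control SD above or below untreated wells in both duplicates, raw fluorescence within 3, either direction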;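 also: percent is based on the flux ratio of peak minus minimum fluorescence over baseline F0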
CHO-K1 Tl ctr: parental CHO-K1 activity in KCNQ2 potentiator counter-screen | shares compounds with KCNQ2 enhance | parental CHO-K1 cells, FluxOR thallium flux fluorescence; zero = vehicle mean+3SD, 100% = vehicle-minus-blank window | activity increase over 3SD of controls, % at 10 µM | hit rate 43% among 1,200 | AID 2282;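 active = signal rise of at least 3 SD above the untreated control mean, in both duplicate wells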;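 also: counter screen of KCNQ2 potentiator hits so any rise reflects channel-independent effects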
KCNQ1 pot spec: tests whether KCNQ2 potentiators also act on human KCNQ1; hit rate 28% among 1,200; CHO KCNQ1 stable, FluxOR thallium flux fluorescence; beyond 3SD, as % of vehicle-control signal; shares compounds with KCNQ2 enhance; activation over 3SD threshold, % at 10 µM; AID 2283;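 active = fluorescence ratio rise of at least 3 SD of vehicle wells above their mean, in both replicate wells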
KCNQ2 pot confirm: rat KCNQ2 channel potentiator confirmation; shares compounds with KCNQ2 enhance; CHO-KCNQ2 cells, FluxOR thallium flux fluorescence; potentiation, less the hit threshold, % at 10 µM; hit rate 68% among 1,200; AID 2287;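 active = fluorescence ratio rising 3 SD or more over the vehicle control mean in both replicates, plus primary screen hit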;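 also: peak minus minimum thallium fluorescence divided by baseline after K/Tl stimulus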
Kir21 spec: selectivity of KCNQ2 potentiators: effect on mouse Kir2.1; shares compounds with KCNQ2 enhance; HEK293 Kir2.1, FluxOR thallium flux fluorescence; activity over 3SD threshold, % at 10 µM; hit rate 2% among 1,200; AID 2345;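 active = fluorescence ratio rise of at least 3 SD above the vehicle-control mean, seen in both replicates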
KCNQ2 W236L MoA: rat KCNQ2 W236L mutant potentiation by KCNQ2 potentiators; shares compounds with KCNQ2 enhance; CHO KCNQ2-W236L, automated patch clamp current; current increase over 3SD of negative controls (%), stronger effect = higher value, % at 25 µM; hit rate 10% among 940; AID 2558;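 active = current increase at least 3 SD of the untreated controls above them in both duplicate recordings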
Of the large screens only hits and unclear results are named; the others gave an inactive call (follow-up assays come after a bar, where shown).

O=C(COc1ccc(Cl)cc1Cl)NC(=O)N1CCCCC1	none (no result: KCNQ2 enhance)
C#CCNC(=O)C1=C[C@@H](C2CC2)C[C@@H](OCc2ccc(CO)cc2)O1	none | Kir21 confirm 51.0% | HEK293 Tl flux inactive
COCCCn1c(=O)c2sccc2n(Cc2cc(C(=O)OC)ccc2OC)c1=O	none (no result: KCNQ2 enhance)
CON/C=N/C(=S)Nc1ncc(C(F)(F)F)cc1Cl	KCNQ2 enhance 12 | Kir21 confirm inactive | HEK293 Tl flux 218% | CHO-K1 Tl ctr inactive | KCNQ1 pot spec 32 | KCNQ2 pot confirm 18 | Kir21 spec inactive | KCNQ2 W236L MoA inactive
COc1cccc(C(=O)N2CCC(C(=O)NCc3ccco3)CC2)c1	none (no result: KCNQ2 enhance)
CCCCCCNC(=O)Nc1ccccc1	KCNQ2 enhance 5.9 | Kir21 confirm inactive | HEK293 Tl flux inactive | CHO-K1 Tl ctr inactive | KCNQ1 pot spec inactive | KCNQ2 pot confirm 3.7 | Kir21 spec inactive | KCNQ2 W236L MoA inactive
COc1ccccc1CN(C)C(=O)c1cnc(C)cn1	none
CCOc1ccc(CCNC(=O)COC(=O)c2cccc(S(=O)(=O)N3CCCC3)c2)cc1OCC	none (no result: KCNQ2 enhance)
Cc1c(C(=O)Nc2ccccn2)sc2nc3n(c(=O)c12)CCC3	none
